What all share (assay): DAPPL (digital affinity profiling via proximity ligation, sequencing); 10 mM Tris-HCl pH 7.5, 50 mM NaCl, 1 mM DTT, 4% glycerol, room temperature, 30 min; GST-TFs on glutathione beads, 16-mer random dsDNA library, 0.1% formaldehyde crosslink after washing; high values mean tight binding
For one assay, the target named is T1, FEV (Homo sapiens, UniProt Q99581 1-238).
T1 sequence: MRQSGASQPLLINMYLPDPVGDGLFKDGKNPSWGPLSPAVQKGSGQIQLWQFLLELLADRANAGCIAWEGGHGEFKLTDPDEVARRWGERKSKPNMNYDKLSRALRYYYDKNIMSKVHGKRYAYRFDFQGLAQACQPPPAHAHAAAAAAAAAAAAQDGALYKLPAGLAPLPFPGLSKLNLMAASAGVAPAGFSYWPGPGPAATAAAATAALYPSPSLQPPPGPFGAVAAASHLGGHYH
Conditions: protein: recombinant; tags: N-terminal GST; dsDNA, one strand shown. Put shortly: (§1)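 Binding signal is each hexamer's read frequency for a factor divided by its frequency in the tag-only sample. The factors were GST-fused human transcription factors from yeast, captured on glutathione beads, DNA-barcoded and pooled with that sample. Pools were incubated with 200 nmole of a random double-stranded 16-mer DNA library in Tris/NaCl/DTT/glycerol buffer at room temperature for 30 min, then washed, crosslinked with 0.1% formaldehyde, proximity-ligated with BsaI/T4 ligase (1 h, 37 °C), PCR-amplified and sequenced on an Illumina NextSeq500.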

Another assay addresses ETV5 (Homo sapiens, UniProt P41161 1-510). To be noted: protein: recombinant; tags: N-terminal GST; dsDNA, one strand shown. Put shortly:
as §1

Another assay addresses HSF1 (Homo sapiens, UniProt Q00613 1-529). To be noted: protein: recombinant; tags: N-terminal GST; chain copies: 3; dsDNA, one strand shown. Put shortly: as §1
The next assay deals with T2, SPIC (Homo sapiens, UniProt Q8N5J4 1-248).
T2 sequence: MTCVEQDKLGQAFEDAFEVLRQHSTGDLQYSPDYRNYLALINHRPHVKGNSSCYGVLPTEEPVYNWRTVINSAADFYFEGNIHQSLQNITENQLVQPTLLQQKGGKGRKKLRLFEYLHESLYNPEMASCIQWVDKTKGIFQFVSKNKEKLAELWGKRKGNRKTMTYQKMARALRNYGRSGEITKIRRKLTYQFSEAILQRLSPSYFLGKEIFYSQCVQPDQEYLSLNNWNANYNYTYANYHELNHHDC
To be noted: protein: recombinant; tags: N-terminal GST; dsDNA, one strand shown. Put shortly:
as §1

In a further assay the target is ELF4 (Homo sapiens, UniProt Q99607 1-663). To be noted: protein: recombinant; tags: N-terminal GST; dsDNA, one strand shown. Put shortly:
as §1

The target of a further assay is T3, ELK4 (Homo sapiens, UniProt P28324-2 1-405).
T3 sequence: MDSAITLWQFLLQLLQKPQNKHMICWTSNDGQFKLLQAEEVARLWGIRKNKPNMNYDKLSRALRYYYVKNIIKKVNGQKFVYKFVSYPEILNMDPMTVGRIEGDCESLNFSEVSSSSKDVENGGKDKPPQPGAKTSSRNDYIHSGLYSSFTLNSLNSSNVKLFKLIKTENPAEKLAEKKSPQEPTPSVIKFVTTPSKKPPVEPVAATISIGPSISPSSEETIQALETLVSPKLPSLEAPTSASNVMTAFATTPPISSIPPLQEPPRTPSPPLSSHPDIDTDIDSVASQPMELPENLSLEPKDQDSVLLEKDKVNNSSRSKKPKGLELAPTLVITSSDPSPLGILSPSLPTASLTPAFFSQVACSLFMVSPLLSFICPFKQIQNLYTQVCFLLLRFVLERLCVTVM
To be noted: protein: recombinant; tags: N-terminal GST; dsDNA, one strand shown. Put shortly:
as §1

The next assay has as its target T4, ETV2 (Homo sapiens, UniProt O00321 1-342).
T4 sequence: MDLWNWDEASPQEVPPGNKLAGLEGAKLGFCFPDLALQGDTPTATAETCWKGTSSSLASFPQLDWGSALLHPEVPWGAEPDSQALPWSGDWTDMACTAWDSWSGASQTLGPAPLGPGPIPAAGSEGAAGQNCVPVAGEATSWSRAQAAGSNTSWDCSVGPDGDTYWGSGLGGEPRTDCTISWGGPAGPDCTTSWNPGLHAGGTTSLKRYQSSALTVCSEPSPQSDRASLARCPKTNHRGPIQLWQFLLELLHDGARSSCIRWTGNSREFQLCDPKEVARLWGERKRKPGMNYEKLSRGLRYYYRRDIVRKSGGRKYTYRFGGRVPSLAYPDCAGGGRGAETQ
To be noted: protein: recombinant; tags: N-terminal GST; dsDNA, one strand shown. Put shortly: as §1

Another assay deals with T5, ELF3 (Homo sapiens, UniProt P78545 1-371).
T5 sequence: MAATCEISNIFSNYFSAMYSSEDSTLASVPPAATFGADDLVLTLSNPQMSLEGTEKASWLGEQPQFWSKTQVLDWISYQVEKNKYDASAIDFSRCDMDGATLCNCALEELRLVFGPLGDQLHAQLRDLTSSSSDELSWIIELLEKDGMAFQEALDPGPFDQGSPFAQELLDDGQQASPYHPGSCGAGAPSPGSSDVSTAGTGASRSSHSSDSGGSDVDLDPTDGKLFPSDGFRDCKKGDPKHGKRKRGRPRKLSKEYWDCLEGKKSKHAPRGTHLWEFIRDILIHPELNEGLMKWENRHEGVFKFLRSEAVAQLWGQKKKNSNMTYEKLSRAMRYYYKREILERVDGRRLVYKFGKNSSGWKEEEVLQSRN
To be noted: protein: recombinant; tags: N-terminal GST; dsDNA, one strand shown. The method, boiled down: as §1

A further assay concerns the target CRX (Homo sapiens, UniProt O43186 1-299). To be noted: protein: recombinant; tags: N-terminal GST; dsDNA, one strand shown. The method, boiled down: as §1
A further assay concerns the target ETV1 (Homo sapiens, UniProt P50549 1-477). To be noted: protein: recombinant; tags: N-terminal GST; dsDNA, one strand shown. The method, boiled down: as §1
The target of another assay is T6, ERF (Homo sapiens, UniProt P50548 1-548).
T6 sequence: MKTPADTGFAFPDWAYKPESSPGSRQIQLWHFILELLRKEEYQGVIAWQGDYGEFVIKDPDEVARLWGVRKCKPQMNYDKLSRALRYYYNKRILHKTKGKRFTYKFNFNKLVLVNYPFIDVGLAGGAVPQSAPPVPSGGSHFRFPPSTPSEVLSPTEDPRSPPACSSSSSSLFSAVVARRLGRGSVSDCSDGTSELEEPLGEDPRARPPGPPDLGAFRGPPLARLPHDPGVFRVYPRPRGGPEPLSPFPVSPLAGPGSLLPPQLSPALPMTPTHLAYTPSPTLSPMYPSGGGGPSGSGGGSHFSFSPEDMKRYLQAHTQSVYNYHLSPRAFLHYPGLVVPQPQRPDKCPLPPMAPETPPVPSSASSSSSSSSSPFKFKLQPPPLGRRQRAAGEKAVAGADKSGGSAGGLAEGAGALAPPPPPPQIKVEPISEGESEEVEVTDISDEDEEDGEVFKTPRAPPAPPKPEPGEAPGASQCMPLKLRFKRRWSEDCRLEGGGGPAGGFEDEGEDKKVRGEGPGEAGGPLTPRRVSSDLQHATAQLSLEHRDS
To be noted: protein: recombinant; tags: N-terminal GST; dsDNA, one strand shown. Put shortly: as §1

A further assay deals with T7, ETV3L (Homo sapiens, UniProt Q6ZN32 1-361).
T7 sequence: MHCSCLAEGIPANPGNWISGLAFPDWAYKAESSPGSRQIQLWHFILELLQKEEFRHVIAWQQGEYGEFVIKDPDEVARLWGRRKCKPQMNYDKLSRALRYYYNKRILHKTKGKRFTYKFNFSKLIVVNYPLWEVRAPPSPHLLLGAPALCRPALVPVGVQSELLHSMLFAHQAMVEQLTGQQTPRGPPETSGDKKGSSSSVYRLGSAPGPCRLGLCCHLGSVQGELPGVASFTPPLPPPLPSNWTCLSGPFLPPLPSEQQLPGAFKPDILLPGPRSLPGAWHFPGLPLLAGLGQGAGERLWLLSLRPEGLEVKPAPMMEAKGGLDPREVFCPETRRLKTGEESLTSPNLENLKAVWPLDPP
Conditions: protein: recombinant; tags: N-terminal GST; dsDNA, one strand shown. The method, boiled down:
as §1

Another assay deals with T8, ETS2 (Homo sapiens, UniProt P15036 1-469).
T8 sequence: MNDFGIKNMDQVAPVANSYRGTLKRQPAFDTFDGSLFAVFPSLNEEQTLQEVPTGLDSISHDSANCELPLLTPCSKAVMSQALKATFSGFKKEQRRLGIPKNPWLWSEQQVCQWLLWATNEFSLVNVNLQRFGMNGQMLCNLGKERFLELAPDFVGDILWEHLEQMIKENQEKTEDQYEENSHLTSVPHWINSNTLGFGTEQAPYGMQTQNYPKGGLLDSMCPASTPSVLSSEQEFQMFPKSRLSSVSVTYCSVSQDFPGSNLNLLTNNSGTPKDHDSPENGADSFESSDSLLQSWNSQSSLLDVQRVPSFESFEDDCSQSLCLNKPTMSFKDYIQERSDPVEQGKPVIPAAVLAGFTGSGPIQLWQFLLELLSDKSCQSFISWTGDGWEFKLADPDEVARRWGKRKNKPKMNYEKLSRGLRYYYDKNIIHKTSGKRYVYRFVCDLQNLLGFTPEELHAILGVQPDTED
To be noted: protein: recombinant; tags: N-terminal GST; dsDNA, one strand shown. Put shortly:
as §1

A further assay concerns the target T9, SPDEF (Homo sapiens, UniProt O95238 1-335).
T9 sequence: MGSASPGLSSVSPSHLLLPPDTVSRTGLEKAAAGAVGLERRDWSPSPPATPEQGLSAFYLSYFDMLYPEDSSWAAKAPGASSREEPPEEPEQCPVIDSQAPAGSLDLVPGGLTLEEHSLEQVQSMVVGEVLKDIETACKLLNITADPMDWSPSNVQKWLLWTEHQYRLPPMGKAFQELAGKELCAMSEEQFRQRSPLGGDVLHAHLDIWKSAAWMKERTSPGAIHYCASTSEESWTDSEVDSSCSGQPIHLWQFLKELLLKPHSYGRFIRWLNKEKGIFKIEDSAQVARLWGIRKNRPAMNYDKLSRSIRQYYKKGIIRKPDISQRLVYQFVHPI
To be noted: protein: recombinant; tags: N-terminal GST; dsDNA, one strand shown. Put shortly: as §1

The next assay has as its target T10, ETV7 (Homo sapiens, UniProt Q9Y603 1-341).
T10 sequence: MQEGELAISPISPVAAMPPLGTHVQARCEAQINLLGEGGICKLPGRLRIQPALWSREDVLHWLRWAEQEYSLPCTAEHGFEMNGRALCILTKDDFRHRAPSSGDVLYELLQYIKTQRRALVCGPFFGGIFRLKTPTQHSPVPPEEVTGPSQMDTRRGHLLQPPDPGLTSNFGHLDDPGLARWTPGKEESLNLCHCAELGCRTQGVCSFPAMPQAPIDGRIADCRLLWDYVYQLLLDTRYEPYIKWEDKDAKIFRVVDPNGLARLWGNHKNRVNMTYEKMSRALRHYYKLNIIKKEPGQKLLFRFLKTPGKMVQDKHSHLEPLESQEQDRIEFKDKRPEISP
To be noted: protein: recombinant; tags: N-terminal GST; dsDNA, one strand shown. The method, boiled down: as §1

Another assay concerns the target T11, ELF5 (Homo sapiens, UniProt Q9UKW6-2 1-255).
T11 sequence: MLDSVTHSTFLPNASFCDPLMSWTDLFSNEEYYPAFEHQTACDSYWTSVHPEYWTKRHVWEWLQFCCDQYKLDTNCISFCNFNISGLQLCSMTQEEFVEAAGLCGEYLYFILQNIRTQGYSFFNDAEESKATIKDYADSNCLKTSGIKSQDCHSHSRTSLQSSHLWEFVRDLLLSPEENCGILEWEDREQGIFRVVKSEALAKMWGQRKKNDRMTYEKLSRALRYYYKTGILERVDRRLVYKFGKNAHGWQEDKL
To be noted: protein: recombinant; tags: N-terminal GST; dsDNA, one strand shown. The method, boiled down:
as §1

A further assay concerns the target T12, ETV3 (Homo sapiens, UniProt P41162-2 1-143).
T12 sequence: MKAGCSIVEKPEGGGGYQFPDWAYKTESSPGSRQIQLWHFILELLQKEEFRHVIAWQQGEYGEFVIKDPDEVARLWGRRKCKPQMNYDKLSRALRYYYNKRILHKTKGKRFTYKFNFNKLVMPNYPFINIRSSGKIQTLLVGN
Conditions: protein: recombinant; tags: N-terminal GST; dsDNA, one strand shown. Put shortly:
as §1

Another assay deals with ETV6 (Homo sapiens, UniProt P41212 1-452). Conditions: protein: recombinant; tags: N-terminal GST; dsDNA, one strand shown. Put shortly:
as §1

Sequence of CRX (O43186 whole entry): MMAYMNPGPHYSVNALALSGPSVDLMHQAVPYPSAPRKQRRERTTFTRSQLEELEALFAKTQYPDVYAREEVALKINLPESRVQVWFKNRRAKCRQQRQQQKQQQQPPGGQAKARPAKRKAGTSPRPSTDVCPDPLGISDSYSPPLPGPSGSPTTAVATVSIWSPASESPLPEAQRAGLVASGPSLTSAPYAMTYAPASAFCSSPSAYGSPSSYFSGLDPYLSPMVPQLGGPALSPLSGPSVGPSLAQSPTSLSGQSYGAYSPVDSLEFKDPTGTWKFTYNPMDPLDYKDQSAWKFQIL
Sequence of ELF4 (Q99607 whole entry): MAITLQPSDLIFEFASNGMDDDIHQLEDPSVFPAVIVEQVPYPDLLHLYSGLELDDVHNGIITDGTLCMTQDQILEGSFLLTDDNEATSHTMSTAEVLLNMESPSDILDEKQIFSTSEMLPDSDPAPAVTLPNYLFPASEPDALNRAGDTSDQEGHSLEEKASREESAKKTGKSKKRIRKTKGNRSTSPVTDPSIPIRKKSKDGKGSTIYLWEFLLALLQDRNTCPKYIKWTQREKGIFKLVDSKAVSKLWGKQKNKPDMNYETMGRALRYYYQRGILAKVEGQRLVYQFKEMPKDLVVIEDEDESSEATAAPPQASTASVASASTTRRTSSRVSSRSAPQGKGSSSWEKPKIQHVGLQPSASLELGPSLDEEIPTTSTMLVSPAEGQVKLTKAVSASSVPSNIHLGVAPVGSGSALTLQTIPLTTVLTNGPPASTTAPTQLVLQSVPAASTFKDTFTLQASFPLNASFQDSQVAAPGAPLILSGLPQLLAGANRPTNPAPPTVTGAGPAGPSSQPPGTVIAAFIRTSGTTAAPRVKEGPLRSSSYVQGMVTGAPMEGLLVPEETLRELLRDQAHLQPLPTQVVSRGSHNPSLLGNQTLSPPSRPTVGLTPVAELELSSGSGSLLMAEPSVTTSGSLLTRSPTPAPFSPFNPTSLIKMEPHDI
Sequence of HSF1 (Q00613 whole entry): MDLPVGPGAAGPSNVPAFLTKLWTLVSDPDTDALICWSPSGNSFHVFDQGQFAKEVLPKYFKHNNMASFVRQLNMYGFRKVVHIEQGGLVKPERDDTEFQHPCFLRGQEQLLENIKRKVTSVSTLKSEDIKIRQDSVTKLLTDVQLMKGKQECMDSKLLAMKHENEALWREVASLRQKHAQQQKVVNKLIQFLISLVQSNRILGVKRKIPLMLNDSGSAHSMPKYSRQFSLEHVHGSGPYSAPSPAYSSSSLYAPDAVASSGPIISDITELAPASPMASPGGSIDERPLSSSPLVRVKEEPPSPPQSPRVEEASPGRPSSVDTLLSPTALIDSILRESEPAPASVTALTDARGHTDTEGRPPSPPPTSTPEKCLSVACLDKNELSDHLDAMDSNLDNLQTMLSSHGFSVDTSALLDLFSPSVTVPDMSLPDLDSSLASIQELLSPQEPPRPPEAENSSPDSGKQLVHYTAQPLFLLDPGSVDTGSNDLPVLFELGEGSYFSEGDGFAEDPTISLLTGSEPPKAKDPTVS
Sequence of ETV1 (P50549 whole entry): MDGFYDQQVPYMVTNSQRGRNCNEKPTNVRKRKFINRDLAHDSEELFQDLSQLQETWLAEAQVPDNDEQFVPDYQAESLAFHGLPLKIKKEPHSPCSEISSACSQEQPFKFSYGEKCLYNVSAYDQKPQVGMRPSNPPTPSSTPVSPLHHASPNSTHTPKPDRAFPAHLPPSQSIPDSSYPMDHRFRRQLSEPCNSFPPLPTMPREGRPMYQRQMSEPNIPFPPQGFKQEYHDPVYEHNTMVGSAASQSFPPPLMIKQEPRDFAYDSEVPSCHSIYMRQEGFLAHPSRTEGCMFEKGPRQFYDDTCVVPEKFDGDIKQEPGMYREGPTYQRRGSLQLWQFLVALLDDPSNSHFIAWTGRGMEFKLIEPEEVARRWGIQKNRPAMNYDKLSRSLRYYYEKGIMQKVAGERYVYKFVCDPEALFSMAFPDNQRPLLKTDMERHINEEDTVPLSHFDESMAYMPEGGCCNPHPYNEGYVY
Sequence of ETV5 (P41161 whole entry): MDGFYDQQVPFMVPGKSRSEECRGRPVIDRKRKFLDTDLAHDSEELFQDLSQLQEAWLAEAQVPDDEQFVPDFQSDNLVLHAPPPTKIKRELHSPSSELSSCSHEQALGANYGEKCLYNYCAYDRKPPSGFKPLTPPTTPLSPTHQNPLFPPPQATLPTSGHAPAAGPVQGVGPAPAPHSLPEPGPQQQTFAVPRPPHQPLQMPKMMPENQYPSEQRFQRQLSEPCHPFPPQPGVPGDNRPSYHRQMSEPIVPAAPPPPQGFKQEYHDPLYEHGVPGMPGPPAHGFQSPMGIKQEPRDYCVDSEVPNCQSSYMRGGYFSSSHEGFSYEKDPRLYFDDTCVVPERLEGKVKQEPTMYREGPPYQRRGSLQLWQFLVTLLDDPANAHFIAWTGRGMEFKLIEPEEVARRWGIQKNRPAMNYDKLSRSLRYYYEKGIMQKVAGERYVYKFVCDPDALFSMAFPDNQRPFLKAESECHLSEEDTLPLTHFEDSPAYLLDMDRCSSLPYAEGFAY
Sequence of ETV6 (P41212 whole entry): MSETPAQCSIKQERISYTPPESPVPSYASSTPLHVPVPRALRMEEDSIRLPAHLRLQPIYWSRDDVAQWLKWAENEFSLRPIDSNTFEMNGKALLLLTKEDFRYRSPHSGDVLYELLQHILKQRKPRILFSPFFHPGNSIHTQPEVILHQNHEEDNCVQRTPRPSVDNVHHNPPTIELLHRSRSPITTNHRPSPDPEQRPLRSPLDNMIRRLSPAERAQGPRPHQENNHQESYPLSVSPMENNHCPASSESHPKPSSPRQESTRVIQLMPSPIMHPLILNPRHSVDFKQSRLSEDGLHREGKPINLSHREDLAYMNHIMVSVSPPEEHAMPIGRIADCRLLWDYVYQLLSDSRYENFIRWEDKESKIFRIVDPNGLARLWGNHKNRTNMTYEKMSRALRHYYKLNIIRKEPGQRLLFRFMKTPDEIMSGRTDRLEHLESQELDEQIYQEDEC

GACCTT: the binding signal is 1.6 fold enrichment (6-mer frequency, TF over GST control) with FEV; 1.55 fold enrichment (6-mer frequency, TF over GST control) with ETV5; 1.52 fold enrichment (6-mer frequency, TF over GST control) with HSF1; 1.74 fold enrichment (6-mer frequency, TF over GST control) with SPIC; 1.73 fold enrichment (6-mer frequency, TF over GST control) with ELF4; 1.61 fold enrichment (6-mer frequency, TF over GST control) with ELK4. Moreover, the binding signal is 1.63 fold enrichment (6-mer frequency, TF over GST control) with ETV2; 1.49 fold enrichment (6-mer frequency, TF over GST control) with ELF3; 1.31 fold enrichment (6-mer frequency, TF over GST control) in the assay with CRX; 1.48 fold enrichment (6-mer frequency, TF over GST control) in the assay with ETV1; 1.5 fold enrichment (6-mer frequency, TF over GST control) with ERF; 1.64 fold enrichment (6-mer frequency, TF over GST control) with ETV3L. In addition, the binding signal was 1.49 fold enrichment (6-mer frequency, TF over GST control) with ETS2; 1.66 fold enrichment (6-mer frequency, TF over GST control) in the assay with SPDEF; 1.41 fold enrichment (6-mer frequency, TF over GST control) with ETV7; 1.62 fold enrichment (6-mer frequency, TF over GST control) in the assay with ELF5; 1.5 fold enrichment (6-mer frequency, TF over GST control) with ETV3; 1.5 fold enrichment (6-mer frequency, TF over GST control) with ETV6.

The record behind these values is PMC7862700, “An all-to-all approach to the identification of sequence-specific readers for epigenetic DNA modifications on cytosine”.
